According to PubChem BioAssay (NCI):
About 83,000 compounds went through this panel and 20% of them were active in at least one assay; those are over-represented in the sample as a whole.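 Growth was measured after 48 h exposure to one concentration of compound in 96-well plates. Values under 10 count as active.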 Active and inactive are the calls of the source.

Columns and labels:
Assay in all cases: NCI-60 one-dose screen, 48 h (100 = growth as untreated, 0 = no growth, -100 = all killed)
Conditions in all cases: 10 µM unless noted
SK-MEL-2 melanoma = tested on: SK-MEL-2 melanoma
EKVX NSCLC = tested on: EKVX NSCLC
SN12C renal = tested on: SN12C renal
UO-31 renal = tested on: UO-31 renal
TK-10 renal = tested on: TK-10 renal
ACHN renal = tested on: ACHN renal
CAKI-1 renal = tested on: CAKI-1 renal
A498 renal = tested on: A498 renal
CCRF-CEM leukemia = tested on: CCRF-CEM leukemia
SR leukemia = tested on: SR leukemia
RPMI-8226 leukemia = tested on: RPMI-8226 leukemia
OVCAR-8 ovarian = tested on: OVCAR-8 ovarian
OVCAR-5 ovarian = tested on: OVCAR-5 ovarian
OVCAR-4 ovarian = tested on: OVCAR-4 ovarian
SK-OV-3 ovarian = tested on: SK-OV-3 ovarian
IGROV1 ovarian = tested on: IGROV1 ovarian
OVCAR-3 ovarian = tested on: OVCAR-3 ovarian
HS 578T breast = tested on: HS 578T breast
NCI/ADR-RES ovarian = tested on: NCI/ADR-RES ovarian

Measured: growth

CCn1c(C)nc2cc(C(N)=O)ccc21
inactive: SK-MEL-2 melanoma 96% | EKVX NSCLC 142% | SN12C renal 98.1% | UO-31 renal 91.5% | TK-10 renal 98% | ACHN renal 96.7% | CAKI-1 renal 143% | A498 renal 107% | CCRF-CEM leukemia 95.4% | SR leukemia 104% | RPMI-8226 leukemia 80.9% | OVCAR-8 ovarian 96.2% | OVCAR-5 ovarian 92.6% | OVCAR-4 ovarian 98.2% | SK-OV-3 ovarian 105% | IGROV1 ovarian 109% | OVCAR-3 ovarian 105% | HS 578T breast 108% | NCI/ADR-RES ovarian 97%

CNC(=O)c1cc(Oc2ccc3nc(Nc4ccc(Cl)c(C(F)(F)F)c4)ccc3c2)ccn1
inactive: SK-MEL-2 melanoma 75.9% | EKVX NSCLC 62.6% | SN12C renal 71.1% | UO-31 renal 57.8% | TK-10 renal 54.5% | ACHN renal 49.4% | CAKI-1 renal 92.7% | A498 renal 61.8% | CCRF-CEM leukemia 42.2% | SR leukemia 30% | RPMI-8226 leukemia 53.8% | OVCAR-8 ovarian 58.4% | OVCAR-5 ovarian 91.8% | OVCAR-4 ovarian 56.3% | SK-OV-3 ovarian 93.3% | IGROV1 ovarian 83.8% | OVCAR-3 ovarian 61.5% | HS 578T breast 77.8% | NCI/ADR-RES ovarian 65.5%

Nc1cc2c3c(cccc3c1)C(=O)N(CCN1CCCC1)C2=O
inactive: SK-MEL-2 melanoma 60.2% | EKVX NSCLC 73% | SN12C renal 31.9% | UO-31 renal 13.5% | TK-10 renal 105% | CCRF-CEM leukemia 28.7% | OVCAR-8 ovarian 34.4% | OVCAR-5 ovarian 65.6% | OVCAR-4 ovarian 49.2% | SK-OV-3 ovarian 36.9% | OVCAR-3 ovarian 49.9% | HS 578T breast 35.2% | NCI/ADR-RES ovarian 35.1%
active: ACHN renal 4.18% | CAKI-1 renal 7.81% | A498 renal 0.673% | SR leukemia -6.11% | RPMI-8226 leukemia 7.72% | IGROV1 ovarian 8.96%

O=C(Nc1ccccc1Cl)Oc1ccc(-c2ccccc2)cc1
inactive: SK-MEL-2 melanoma 120% | EKVX NSCLC 98% | SN12C renal 98.9% | UO-31 renal 84.5% | TK-10 renal 118% | ACHN renal 101% | CAKI-1 renal 81.8% | A498 renal 167% | CCRF-CEM leukemia 120% | SR leukemia 133% | RPMI-8226 leukemia 94.2% | OVCAR-8 ovarian 103% | OVCAR-5 ovarian 98.9% | OVCAR-4 ovarian 103% | SK-OV-3 ovarian 121% | IGROV1 ovarian 108% | OVCAR-3 ovarian 150% | HS 578T breast 180% | NCI/ADR-RES ovarian 101%

COc1ccc2c(c1)O/C(=C\c1cccc(OCC(=O)Nc3nc(C)c(C)s3)c1)C2=O
active: EKVX NSCLC -13.4% | UO-31 renal -74.9% | CAKI-1 renal -82.7% | CCRF-CEM leukemia -66.8% | RPMI-8226 leukemia -59.8% | OVCAR-3 ovarian -33.1% | NCI/ADR-RES ovarian -10.7%
inactive: SK-MEL-2 melanoma 89.3% | SN12C renal 33.8% | TK-10 renal 111% | ACHN renal 98.7% | A498 renal 114% | OVCAR-8 ovarian 15.1% | OVCAR-5 ovarian 12.7% | OVCAR-4 ovarian 67.8% | SK-OV-3 ovarian 101% | HS 578T breast 42.9%

COC1=CC(=O)C[C@@H](C)[C@]12Oc1c(Cl)c(OC)cc(OC)c1C2=O
inactive: SK-MEL-2 melanoma 82.7% | EKVX NSCLC 106% | SN12C renal 96.5% | UO-31 renal 82.7% | TK-10 renal 96.3% | ACHN renal 99.9% | CAKI-1 renal 82.1% | A498 renal 114% | CCRF-CEM leukemia 93.9% | OVCAR-8 ovarian 96.9% | OVCAR-5 ovarian 90.7% | SK-OV-3 ovarian 99.2% | IGROV1 ovarian 89.2% | OVCAR-3 ovarian 99.8% | HS 578T breast 91.5% | NCI/ADR-RES ovarian 75.5%

CS(=O)c1cccc(-c2ccc3nc(N)n(-c4ccc(C(F)(F)F)cc4)c(=O)c3c2)c1 (configuration not stated)
inactive: SK-MEL-2 melanoma 98.2% | EKVX NSCLC 108% | SN12C renal 96.3% | UO-31 renal 75.8% | TK-10 renal 94.7% | ACHN renal 105% | CAKI-1 renal 96.3% | A498 renal 107% | CCRF-CEM leukemia 99.7% | RPMI-8226 leukemia 97.4% | OVCAR-8 ovarian 96.3% | OVCAR-5 ovarian 100% | OVCAR-4 ovarian 100% | SK-OV-3 ovarian 102% | IGROV1 ovarian 102% | OVCAR-3 ovarian 101% | HS 578T breast 88.4% | NCI/ADR-RES ovarian 103%

COc1cccc(-c2nn(-c3ccccc3)cc2-c2ccnc(NCCNC(=O)Nc3cccc(C(F)(F)F)c3)c2)c1
active: SK-MEL-2 melanoma -25.2% | UO-31 renal -21.9% | SR leukemia -21.2% | HS 578T breast -21.3%
inactive: EKVX NSCLC 45.1% | SN12C renal 28.4% | TK-10 renal 57.7% | ACHN renal 35.1% | CAKI-1 renal 25.7% | A498 renal 39.7% | CCRF-CEM leukemia 28.7% | RPMI-8226 leukemia 32.6% | OVCAR-8 ovarian 19.8% | OVCAR-5 ovarian 58.4% | OVCAR-4 ovarian 46.5% | SK-OV-3 ovarian 44.9% | IGROV1 ovarian 55.4% | OVCAR-3 ovarian 39.2% | NCI/ADR-RES ovarian 27.2%

COC(=O)[C@]12CC[C@@H](C)[C@H](C)[C@@H]1C1=CC[C@@H]3[C@@]4(C)C(C=O)=C[C@@](C)(COC(C)=O)C4=CC[C@@]3(C)[C@]1(C)CC2
inactive: EKVX NSCLC 12.7% | CAKI-1 renal 13.7% | A498 renal 14.6% | OVCAR-5 ovarian 12.9% | OVCAR-4 ovarian 17% | IGROV1 ovarian 12.9% | NCI/ADR-RES ovarian 12.5%
active: SK-MEL-2 melanoma -45.1% | SN12C renal 9.9% | UO-31 renal -9.5% | TK-10 renal -8.72% | ACHN renal -16% | CCRF-CEM leukemia -14.7% | SR leukemia -30.5% | RPMI-8226 leukemia -9.49% | SK-OV-3 ovarian 6.81% | OVCAR-3 ovarian -67.3% | HS 578T breast -12.9%

O=C1N=c2cc3c(cc2=C/C1=C/c1sc(=S)n(CCc2ccc(O)cc2)c1O)OCCO3
inactive: SK-MEL-2 melanoma 82.9% | EKVX NSCLC 61.3% | UO-31 renal 71.1% | TK-10 renal 90.3% | CAKI-1 renal 59.7% | A498 renal 80.2% | CCRF-CEM leukemia 40.9% | RPMI-8226 leukemia 33.4% | OVCAR-8 ovarian 28.6% | OVCAR-5 ovarian 64% | OVCAR-4 ovarian 80.9% | SK-OV-3 ovarian 105% | IGROV1 ovarian 49% | OVCAR-3 ovarian 76.1% | HS 578T breast 74.9% | NCI/ADR-RES ovarian 64.7%
active: SN12C renal 5.51% | ACHN renal 6.54%

Cc1cc(NCc2cc(Nc3ccnc4cc(Cl)ccc34)ccc2F)nc(N2CCSCC2)n1
active: UO-31 renal -10.2% | TK-10 renal -58.3% | ACHN renal -81.4% | CCRF-CEM leukemia -10.4% | SR leukemia -11.7% | RPMI-8226 leukemia -9.52% | OVCAR-3 ovarian -32.6% | HS 578T breast -1.47%
inactive: SK-MEL-2 melanoma 47.6% | EKVX NSCLC 58.7% | SN12C renal 34.9% | CAKI-1 renal 60.9% | A498 renal 45% | OVCAR-8 ovarian 19.2% | OVCAR-5 ovarian 78.7% | OVCAR-4 ovarian 14.4% | SK-OV-3 ovarian 10.3% | IGROV1 ovarian 40.6% | NCI/ADR-RES ovarian 15.7%

COc1ccc2nc(NNC(=O)c3cnccn3)c3cccn3c2c1
active: EKVX NSCLC 2.79% | SN12C renal 8.52% | UO-31 renal -17% | ACHN renal -22.8% | CAKI-1 renal 4.46% | A498 renal -11.5% | CCRF-CEM leukemia 1.48% | RPMI-8226 leukemia 0.953% | OVCAR-8 ovarian 5.98% | OVCAR-5 ovarian 4.68% | OVCAR-4 ovarian -7.44% | SK-OV-3 ovarian -1.5% | IGROV1 ovarian -35% | OVCAR-3 ovarian 1.47% | NCI/ADR-RES ovarian -13.4%
inactive: SK-MEL-2 melanoma 46.1% | TK-10 renal 30.7% | HS 578T breast 43.8%

NC(=O)c1ccc[n+]([C@@H]2O[C@H](COP(=O)([O-])OP(=O)(O)OC[C@H]3O[C@@H](n4cnc5c(N)ncnc54)[C@H](O)[C@@H]3O)[C@@H](O)[C@H]2O)c1
inactive: SK-MEL-2 melanoma 137% | EKVX NSCLC 106% | SN12C renal 107% | UO-31 renal 105% | TK-10 renal 120% | ACHN renal 106% | CAKI-1 renal 98.3% | A498 renal 97.2% | CCRF-CEM leukemia 95.4% | RPMI-8226 leukemia 97.6% | OVCAR-8 ovarian 96.8% | OVCAR-5 ovarian 107% | OVCAR-4 ovarian 106% | SK-OV-3 ovarian 113% | IGROV1 ovarian 109% | OVCAR-3 ovarian 107% | HS 578T breast 107% | NCI/ADR-RES ovarian 99.2%

O=S(=O)(O)c1ccc(N/N=C/c2ccccc2Cl)cc1
inactive: SK-MEL-2 melanoma 102% | EKVX NSCLC 116% | SN12C renal 106% | UO-31 renal 82.7% | TK-10 renal 104% | ACHN renal 99.6% | CAKI-1 renal 89.8% | A498 renal 100% | CCRF-CEM leukemia 95.4% | RPMI-8226 leukemia 98.7% | OVCAR-8 ovarian 115% | OVCAR-5 ovarian 104% | OVCAR-4 ovarian 112% | SK-OV-3 ovarian 112% | IGROV1 ovarian 101% | OVCAR-3 ovarian 119% | HS 578T breast 111% | NCI/ADR-RES ovarian 110%

CC(=O)OC[C@H]1OC(Sc2sc(C(=O)c3ccc(Br)cc3)c(N)c2-c2nc3ccccc3s2)[C@H](OC(C)=O)[C@@H](OC(C)=O)[C@@H]1OC(C)=O (some centres not stated)
inactive: SK-MEL-2 melanoma 107% | EKVX NSCLC 72.7% | SN12C renal 33% | UO-31 renal 64.6% | TK-10 renal 111% | ACHN renal 54.9% | CAKI-1 renal 63.8% | A498 renal 87.8% | CCRF-CEM leukemia 44.1% | RPMI-8226 leukemia 43% | OVCAR-8 ovarian 46.1% | OVCAR-5 ovarian 65.7% | OVCAR-4 ovarian 12.9% | SK-OV-3 ovarian 96.6% | IGROV1 ovarian 45.6% | OVCAR-3 ovarian 76.2% | HS 578T breast 43% | NCI/ADR-RES ovarian 57.9%

CCCCOc1nc2ccccc2cc1C1CNC(=O)c2ccccc2N1 (configuration not stated)
inactive: SK-MEL-2 melanoma 15.7% | EKVX NSCLC 33% | SN12C renal 44.1% | UO-31 renal 41.3% | TK-10 renal 34.3% | ACHN renal 46.7% | CAKI-1 renal 42.6% | CCRF-CEM leukemia 12.6% | SR leukemia 19.8% | RPMI-8226 leukemia 25.6% | OVCAR-8 ovarian 22.4% | OVCAR-5 ovarian 55.3% | OVCAR-4 ovarian 47.7% | SK-OV-3 ovarian 14.8% | IGROV1 ovarian 38% | HS 578T breast 34.1%
active: A498 renal -11.2% | OVCAR-3 ovarian -9.73% | NCI/ADR-RES ovarian 3.84%
